BCR signal inh = qHTS Assay to Find Inhibitors of Chronic Active B-Cell Receptor Signaling; ABC-DLBCL IkBa-CBG/CBR reporter, luminescence ratio, 4 h; AID 493014, 2011; hit rate 0.05% among 340,000; Potency, µM (series often up to 46.1 µM), most hits filed as inhibitors; active means well fitted inhibition curve with a large enough effect in the signal ratio, with a control signal flat, not every such curve was filed as active; inconclusive means small, poorly fitted or top-dose-only effect, or effect the other way, or a change in a side signal; the % refers to the signal ratio
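TMD8 ABC-DLBCL cells carrying doxycycline-inducible green luciferase fused to IkappaBalpha plus unfused red luciferase were exposed to compounds (up to 46 uM) for 4 hrs at 37C. Activity came from the overlap-corrected green/red luminescence ratio.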
SW480 rerep = A quantitative high throughput screen for small molecules that induce DNA re-replication in SW480 colon adenocarcinoma cells; SW480 DNA re-replication, Hoechst DNA content imaging, 48 h; Potency, µM (top dose mostly 46.1 µM), most hits filed as activators; hit rate 1.8% among 340,000; further: nearly all actives have a fitted effect of over 55% in size
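SW480 cells exposed to compounds for 48 hr at 37 C, 5% CO2, then Hoechst-stained 40 min. Nuclear DNA content imaged by fluorescence scanning (405 nm excitation, 500-530 nm emission); re-replication scored as increased high-intensity nuclei.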
IL-1B inflam inh = qHTS for Inhibitors of Inflammasome Signaling: IL-1-beta AlphaLISA Primary Screen. THP-1 LPS/ATP IL-1B secretion, AlphaLISA, 16 h; hits give low values. activity change, % at 57.5 µM. hit rate 4.7% among 360,000. AID 743279, 2014; in the data active means activity change below about -50%; inconclusive means mostly about -30% to -49%
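THP-1 cells pretreated 1 hr with compounds (up to 57.5 uM final), then stimulated with LPS (250 ng/mL final) plus ATP (1.25 mM final); secreted IL-1B measured by AlphaLISA after 16 hr, decreased signal indicating inhibition.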
DT40 TDP1 CPT = qHTS for Inhibitors of human tyrosyl-DNA phosphodiesterase 1 (TDP1): qHTS in cells in presence of CPT. chicken DT40 Tdp1-/-;hTDP1 cells + 20 nM CPT, ATP luminescence, 48 h. Potency, µM (series often up to 46.2 µM), hits mostly inhibitors. hit rate 12% among 420,000; further: nearly all actives have a fitted effect of over 55% in size
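Chicken DT40 Tdp1-/- cells stably complemented with human TDP1 were seeded at 400 cells/well in medium containing 20 nM camptothecin, exposed to pin-transferred compounds, and grown at 37 °C for at least 48 hr. Viability was read as ATP luminescence.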
DT40 TDP1 no CPT = qHTS for Inhibitors of human tyrosyl-DNA phosphodiesterase 1 (TDP1): qHTS in cells in absence of CPT; hit rate 15% among 420,000; Potency, µM (titrated, usually from 46.2 µM), usual class: inhibitors; DT40 Tdp1-/- hTDP1 cells, no CPT, ATP luminescence, 48 h; further: nearly all actives have a fitted effect of over 55% in size
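Seeded 400 DT40-hTDP1 cells/well (vehicle DMSO, no 20 nM CPT); pinned compounds; ≥48 hr at 37 °C; CellTiter-Glo luminescence as viability measure.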
MCF10A rerep = A quantitative high throughput screen for small molecules that induce DNA re-replication in MCF 10a normal breast cells; MCF 10A DNA re-replication, Hoechst nuclear intensity, 48 h; Potency, µM (titrated, usually from 46.1 µM), usual class: activators; hit rate 2.9% among 350,000; further: nearly all actives have a fitted effect of over 50% in size
Numbers stand for hits; – = inactive; ? = inconclusive; · = no result shown; [ ] = remark or other dose. Compounds with a hit are over-represented: about 19% of the library has one in this group of screens. Unless noted, the call rests on the fitted dose curve; in most records, active means well fitted curve in the direction sought with a large enough effect; inconclusive means small, poorly fitted or top-dose-only effect, or another doubt; inactive means no such curve, though single readings can be large; an effect the other way counts as inactive or inconclusive.

SMILES	BCR signal inh	SW480 rerep	IL-1B inflam inh	DT40 TDP1 CPT	DT40 TDP1 no CPT	MCF10A rerep
CSc1ccc(CNC(=O)C2(C)CCN2C(C)C)cc1 (centres undefined)	·	·	–	–	–	·
CC(C)S(=O)(=O)c1oc(-c2cccs2)nc1S(=O)(=O)c1ccc(F)cc1	·	·	·	0.65µM	0.46µM	·
CCOC(=O)C(=CNNc1c(C)csc1C(=O)OC)C(=O)OCC	?	–	–	?	14.6µM	–
O=C1NC(=S)N/C1=C\c1ccc(N2CCOCC2)cc1	?	18µM	–	16µM	?	?
c1coc(CNc2nc3ccccc3s2)c1	–	–	–	–	–	–
O=C(c1cc(-c2cccnc2)nc2ccc(Br)cc12)N1CCN(c2ncccn2)CC1	–	–	–	?	18µM	–
O=C(Nc1ccccc1)N1CCCC(c2nc(-c3ccc(F)cc3)no2)C1 (centres undefined)	–	–	–	?	18.4µM	–
COc1ccc(NC(=O)Cn2c(=O)n(Cc3ccc4c(c3)OCO4)c(=O)c3ccc(C(=O)NC4CCCCC4)cc32)cc1	·	·	·	8.2µM	7.3µM	·
Fc1ccccc1N1CCN(Cc2cccnc2)CC1	–	–	–	–	–	?
CC(C)(C)C1COc2ccccc2N1C(=O)c1ccccc1Cl (centres undefined)	?	–	–	?	?	–
CN1CCN(c2ccc(NC(=S)NC(=O)c3cccc4c(Cl)cccc34)cc2)CC1	–	20.6µM	–	16.4µM	?	?
CCCCCc1nnc(NC(=O)NS(=O)(=O)c2ccc(C)cc2)s1	–	–	–	–	–	–
C/C=C/COC(=O)c1[nH]c2c(c1C)C(=O)CC(c1ccco1)C2 (centres undefined)	?	?	–	0.291µM	0.206µM	?
COc1ccc2c(CN(Cc3ccccc3)Cc3ccccc3)cc(=O)oc2c1	·	·	–	16µM	?	·
CN1CCC(OC(c2ccccc2)c2ccccc2)CC1	–	–	–	–	–	–
C=CC[C@@H](CC(=O)N[C@@H](CO)Cc1ccccc1)C(=O)NC[C@@H](OC(=O)[C@@H](CC=C)CC(=O)OC(C)(C)C)c1ccccc1	?	?	–	21µM	?	?
O=C(c1ccco1)N1CCN(c2ncnc3scc(-c4ccccc4)c23)CC1	–	–[9.22 µM]	–	16.4µM	16.4µM	–
CCn1c(SCc2nc3ccccc3c(=O)[nH]2)nc2ccccc21	–	–	–	?	21µM	?
Cc1c(CN2CCC(C(=O)Nc3ccc(Oc4ccccc4)nc3)CC2)cnn1C	–	?	–	–	–	–
CCOC(=O)[C@H]1[C@H]2COc3ccc(Br)cc3[C@@H]2N2C(=O)CN(Cc3ccco3)C(=O)[C@@]12C	?	–	–	?	?	–
COC(=O)c1ccccc1NC(=O)c1noc2c1CSc1ccccc1-2	·	·	·	–	–	·
COC(=O)c1ccc(NC(=O)Cn2c(-c3nonc3N)nc3ccccc32)cc1	–	–	–	?	–	?
Cc1ccc2nc(-c3ccccc3)c(CN3CCOCC3)n2c1	–	–	–	–	–	0.65µM
Cc1cc2oc(=O)cc(CN(C)Cc3cccc(F)c3)c2cc1C	–	?	–	?	–	–
C/C=C/c1cnc2c(c1)C(=O)N([C@H](C)CO)C[C@H](C)[C@@H](CN(C)C(=O)CN1CCOCC1)O2	·	·	–	–	–	·
SMILES	BCR signal inh	SW480 rerep	IL-1B inflam inh	DT40 TDP1 CPT	DT40 TDP1 no CPT	MCF10A rerep
COc1cccc(CNC(=O)c2ccc(CS(=O)(=O)Cc3ccccc3C)o2)c1	–	?	–	29µM	23µM	–
COC(=O)c1c(-c2ccccc2)oc2c1C(OCCO)CCC2 (centres undefined)	·	·	–	–	?	·
O=C(CCC1N=C2c3ccccc3N=C(SCc3ccccc3F)N2C1=O)NC1CCCCC1 (centres undefined)	–	·	·	18.4µM	18.4µM	·
Cc1ccc(CN2C(=O)c3ccccc3Sc3ccc(C(=O)NCc4ccco4)cc32)cc1	–	·	·	–	?	·
CCS(=O)(=O)N1Cc2ccccc2CC1C(=O)Nc1nc2c(C)cccc2s1 (centres undefined)	?	–	–	–	26µM	–
c1ccc(-c2nc(SCC3CCCCO3)n[nH]2)cc1 (centres undefined)	·	·	·	–	?	·
COc1ccc(/C=C/C(=O)Oc2ccc(/C=N/NC(=O)COc3c(C)cccc3C)cc2)cc1	–	·	·	·	·	·
Cc1ccc2nc(Nc3ccc4[nH]c(=O)[nH]c4c3)c(-n3nc(C)cc3C)nc2c1	?	–	-90	?	?	–
COc1cc(F)ccc1CN1CCC(C(=O)Nc2ccc(Oc3ccccc3)nc2)CC1	–	–	-81.4	?	16.4µM	–
c1ccc(CNc2nc(NCC3CC3)nc3cc(-c4ccccc4)sc23)cc1	·	·	-116	9.2µM	10µM	·
N#CCCN(C(=O)COC(=O)c1cc(=O)c2ccccc2o1)c1ccccc1	–	–	–	–	–	–
CCN1CCN(c2cc(C)c3cc(NC(=S)N4CCC5(CC4)OCCO5)ccc3n2)CC1	–	–	–	–	–	–
O=C(/C=C/c1ccccc1[N+](=O)[O-])Nc1cc(S(=O)(=O)N2CCOCC2)ccc1N1CCOCC1	·	–	–	–	–	?
CCNc1nc(Oc2ccc(C#N)cc2)cc(C(F)(F)F)n1	–	–	-57	–	?	–
Cc1cc(=O)n(CC(=O)NC(C)c2ccccc2)c2c1c(C)nn2C (centres undefined)	·	·	·	15µM	8.2µM	·
OC1COCOC1C(O)C1OCOCC1O (centres undefined)	·	–	–	–	–	–
O=C(NCc1ccccc1)c1cccc2c(-c3cccnc3)coc12	·	·	–	?	?	·
Cc1nc(NS(=O)(=O)c2ccc(N)cc2)nc(C)c1Br	·	–	·	–	–	–
CCN(CC)CCN(C)C1CCC(c2ccccc2)CC1 (centres undefined)	?	–	–	16µM	21µM	?
COc1ccc(NC(=O)C2CCCCN2S(=O)(=O)c2ccccc2)cc1S(=O)(=O)N1CCOCC1 (centres undefined)	·	–	–	–	–	–
Fc1ccc(NC(=S)Nc2cc(Cl)ccc2Cl)cc1	–	–	–	5.8µM	?	–
CCC(C)NC(=O)c1ccccc1NC(=O)CN(c1ccc(OC)cc1)S(C)(=O)=O (centres undefined)	–	–	–	–	–	–
COc1ccc(-c2csc(C3=C(O)CN(CCCN4CCCC4=O)C3=N)n2)cc1OC	?	–	–	–	–	–
